The panel holds about 79,000 compounds, 15% with a hit somewhere; the sample as a whole holds those more often. The source made the active and inactive calls. No stated cut-off is given here; in the data, active means growth inhibition above about 70%; inactive means the rest.
How the values were obtained:
[1] = NCI Yeast Anticancer Drug Screen. Data for the rad52 strain (AID 147);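 further: 0% = growth of vehicle-treated control cultures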; details: S. cerevisiae rad52 mutant growth inhibition, active compounds read high
Summary of the method: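 Inhibition of yeast growth, referenced to vehicle controls, was the measured output for a strain with defective DNA damage repair.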

[2] = NCI Yeast Anticancer Drug Screen. Data for the wt1 strain (AID 149);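 further: 0% = growth of vehicle-treated wt1 cultures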; details: S. cerevisiae wt1 strain (SPY 50644) growth inhibition, active compounds read high
Summary of the method: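 wt1 strain grown with compound or vehicle; inhibition taken from the growth difference.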

[3] = NCI Yeast Anticancer Drug Screen. Data for the rad50EPP+ strain (AID 151);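 further: 0% = growth of vehicle-treated control cultures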; details: S. cerevisiae rad50 mutant strain, active compounds read high
Summary of the method: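 Genetically defined yeast (rad50EPP+, DNA damage repair alteration) is grown with compound, and inhibition of growth is expressed relative to vehicle-treated controls.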

[4] = NCI Yeast Anticancer Drug Screen. Data for the mgt1 strain (AID 153); details: S. cerevisiae mgt1 mutant growth inhibition, active compounds read high
Summary of the method: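 In the mgt1 strain, test compounds were added and growth inhibition was determined relative to vehicle-treated controls.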

[5] = NCI Yeast Anticancer Drug Screen. Data for the rad50 strain (AID 155);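 further: 0% = growth of vehicle-only cultures of the same strain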; details: S. cerevisiae rad50 strain growth inhibition, active compounds read high
Summary of the method: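 DNA repair mutant yeast, compound exposure, growth read-out; inhibition is taken relative to vehicle.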

[6] = NCI Yeast Anticancer Drug Screen. Data for the mec2-1 strain (AID 157); details: S. cerevisiae mec2-1 strain, active compounds read high
Summary of the method: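 Each compound was tested on mec2-1 yeast, a strain altered in DNA damage repair or cell cycle control. Growth inhibition is reported relative to vehicle.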

[7] = NCI Yeast Anticancer Drug Screen. Data for the rad14 strain (AID 159);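 further: 0% = growth of vehicle-treated control cultures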; details: S. cerevisiae rad14 strain growth inhibition, active compounds read high
Summary of the method: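 DNA repair-defective yeast, compound-exposed; % growth inhibition derived by comparison with vehicle-treated controls.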

[8] = NCI Yeast Anticancer Drug Screen. Data for the sgs1 mgt1 strain (AID 161);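 further: 0% = growth of cultures given vehicle only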; details: S. cerevisiae sgs1 mgt1 strain, active compounds read high
Summary of the method: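 Read-out: growth inhibition vs vehicle controls. Cells: mutant yeast strain deficient in DNA damage repair.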

[9] = NCI Yeast Anticancer Drug Screen. Data for the CLN2oe strain (AID 163);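 further: 0% = growth of vehicle-only control cultures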; details: S. cerevisiae CLN2oe strain, active compounds read high
Summary of the method: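 First, the altered yeast strain was treated with each compound; second, its growth was measured; finally, inhibition was derived by comparison with vehicle controls.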

[10] = NCI Yeast Anticancer Drug Screen. Data for the cln2 rad14 strain (AID 165);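 further: 0% = growth equal to vehicle treated cultures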; details: S. cerevisiae cln2 rad14 strain, active compounds read high
Summary of the method: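 Test compounds were added to cln2 rad14 yeast cultures; inhibition of growth was then determined by comparison with vehicle treatment.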

[11] = NCI Yeast Anticancer Drug Screen. Data for the bub3 strain (AID 167); details: S. cerevisiae bub3 mutant strain, active compounds read high
Summary of the method: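 In this screen, a yeast mutant lacking normal mitotic checkpoint function is challenged with compound. Relative growth versus vehicle gives the inhibition value.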

[12] = NCI Yeast Anticancer Drug Screen. Data for the wt2 strain (AID 169);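 further: 0% = growth of vehicle-treated yeast cultures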; details: S. cerevisiae wt2 strain growth inhibition, active compounds read high
Summary of the method: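 The panel's yeast strains carry defined changes in DNA repair or cell cycle genes. Each strain is grown with compound, and growth loss is scored relative to vehicle.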

[13] = NCI Yeast Anticancer Drug Screen. Data for the mlh1 strain (AID 171);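 further: 0% = growth of vehicle-treated control cultures of the same strain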; details: S. cerevisiae mlh1 strain growth inhibition, active compounds read high
Summary of the method: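 Inhibition values reflect reduced yeast growth in the presence of compound, referenced to vehicle controls, using a strain chosen for its alteration in DNA repair or cell cycle control.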

[14] = NCI Yeast Anticancer Drug Screen. Data for the sgs1 strain (AID 173);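 further: 0% = growth of vehicle-only control cultures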; details: S. cerevisiae sgs1 mutant, active compounds read high
Summary of the method: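 Vehicle-treated cultures served as reference for growth inhibition of a yeast strain altered in DNA damage repair or cell cycle control after compound exposure.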

[15] = NCI Yeast Anticancer Drug Screen. Data for the mlh1 rad18 strain (AID 175); details: S. cerevisiae mlh1 rad18 strain growth inhibition, active compounds read high
Summary of the method: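 Inhibition values reflect reduced growth of mutant yeast versus vehicle-treated controls following compound exposure; the mutations affect DNA damage repair.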

[16] = NCI Yeast Anticancer Drug Screen. Data for the rad18 strain (AID 177); details: S. cerevisiae rad18 mutant growth inhibition, active compounds read high
Summary of the method: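 Steps: expose repair-mutant yeast to compound; measure growth; express as inhibition relative to vehicle control.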

[17] = at 5.0 µM (retest, dose inferred, filed as 0.5)
[18] = at 50.0 µM (retest, dose inferred, filed as 5.0)

Measured: growth inhibition

CC[C@](O)(C(=O)O)c1cc2n(c(=O)c1CO)Cc1cc3ccccc3nc1-2
active: [1]; at 1.2 µM 92% | [1]; at 3.7 µM 94% | [1]; at 11.0 µM 95% | [1]; at 33.0 µM 96% | [1]; at 100.0 µM 96% | [2]; at 33.0 µM 92% | [2]; at 100.0 µM 94% | [3]; at 1.2 µM 80% | [3]; at 3.7 µM 93% | [3]; at 11.0 µM 96% | [3]; at 33.0 µM 97% | [3]; at 100.0 µM 98% | [4]; at 33.0 µM 80% | [4]; at 100.0 µM 95% | [5]; at 1.2 µM 95% | [5]; at 3.7 µM 97% | [5]; [17] 97% | [5]; at 11.0 µM 97% | [5]; at 33.0 µM 97% | [5]; [18] 98% | [5]; at 50.0 µM 98.3% | [5]; at 100.0 µM 97% | [6]; at 3.7 µM 82% | [6]; [17] 95% | [6]; at 11.0 µM 94% | [6]; at 33.0 µM 95% | [6]; [18] 98% | [6]; at 50.0 µM 97% | [6]; at 100.0 µM 96% | [7]; at 11.0 µM 81% | [7]; at 33.0 µM 93% | [7]; at 100.0 µM 96% | [8]; [17] 88% | [8]; [18] 97% | [8]; at 50.0 µM 97.2% | [9]; at 11.0 µM 88% | [9]; at 33.0 µM 93% | [9]; at 100.0 µM 96% | [10]; [18] 96% | [10]; at 50.0 µM 87.8% | [11]; at 33.0 µM 91% | [11]; [18] 97% | [11]; at 50.0 µM 96.8% | [11]; at 100.0 µM 95% | [12]; at 11.0 µM 81% | [12]; at 33.0 µM 95% | [12]; at 100.0 µM 94% | [13]; at 11.0 µM 81% | [13]; at 33.0 µM 94% | [13]; at 100.0 µM 97% | [14]; at 11.0 µM 92% | [14]; at 33.0 µM 95% | [14]; at 100.0 µM 97% | [15]; [17] 83% | [15]; [18] 97% | [15]; at 50.0 µM 96.5% | [16]; at 11.0 µM 82% | [16]; at 33.0 µM 93% | [16]; at 100.0 µM 96%
inactive: [2]; at 1.2 µM 0% | [2]; at 3.7 µM 10% | [2]; at 11.0 µM 67% | [4]; at 1.2 µM -1% | [4]; at 3.7 µM 7% | [4]; at 11.0 µM 67% | [6]; at 1.2 µM 14% | [7]; at 1.2 µM 3% | [7]; at 3.7 µM 29% | [9]; at 1.2 µM -7% | [9]; at 3.7 µM 36% | [10]; [17] 66% | [11]; at 1.2 µM -16% | [11]; at 3.7 µM -3% | [11]; [17] 58% | [11]; at 11.0 µM 67% | [12]; at 1.2 µM -3% | [12]; at 3.7 µM 13% | [13]; at 1.2 µM 3% | [13]; at 3.7 µM 21% | [14]; at 1.2 µM 17% | [14]; at 3.7 µM 64% | [16]; at 1.2 µM 4% | [16]; at 3.7 µM 29%

C/C(=N\NC(N)=O)C(CN1CCOCC1)C(c1ccccc1)c1c(O)c2ccccc2oc1=O (stereo unspecified)
active: [5]; [17] 89% | [5]; [18] 89% | [5]; at 50.0 µM 70.2% | [8]; [17] 89% | [8]; [18] 89% | [8]; at 50.0 µM 78.2%
inactive: [1]; at 1.2 µM 1% | [1]; at 3.7 µM 2% | [1]; at 11.0 µM 0% | [1]; at 33.0 µM 1% | [1]; at 100.0 µM -1% | [2]; at 1.2 µM 6% | [2]; at 3.7 µM 1% | [2]; at 11.0 µM 1% | [2]; at 33.0 µM 0% | [2]; at 100.0 µM -1% | [3]; at 1.2 µM -2% | [3]; at 3.7 µM 4% | [3]; at 11.0 µM 1% | [3]; at 33.0 µM -1% | [3]; at 100.0 µM -10% | [4]; at 1.2 µM -2% | [4]; at 3.7 µM 2% | [4]; at 11.0 µM -3% | [4]; at 33.0 µM 0% | [4]; at 100.0 µM -24% | [5]; at 1.2 µM -1% | [5]; at 3.7 µM 6% | [5]; at 11.0 µM 9% | [5]; at 33.0 µM 5% | [5]; at 100.0 µM -6% | [6]; at 1.2 µM 4% | [6]; at 3.7 µM 6% | [6]; [17] 13% | [6]; at 11.0 µM 6% | [6]; at 33.0 µM 7% | [6]; [18] 13% | [6]; at 50.0 µM 53.6% | [6]; at 100.0 µM 4% | [7]; at 1.2 µM 7% | [7]; at 3.7 µM 8% | [7]; at 11.0 µM 2% | [7]; at 33.0 µM 2% | [7]; at 100.0 µM 3% | [9]; at 1.2 µM 4% | [9]; at 3.7 µM 3% | [9]; at 11.0 µM 4% | [9]; at 33.0 µM 4% | [9]; at 100.0 µM -2% | [10]; [17] -7% | [10]; [18] -7% | [10]; at 50.0 µM 59.9% | [11]; at 1.2 µM 4% | [11]; at 3.7 µM 1% | [11]; [17] -7% | [11]; at 11.0 µM 2% | [11]; at 33.0 µM 5% | [11]; [18] -7% | [11]; at 50.0 µM 68% | [11]; at 100.0 µM 1% | [12]; at 1.2 µM 2% | [12]; at 3.7 µM 0% | [12]; at 11.0 µM 0% | [12]; at 33.0 µM -2% | [12]; at 100.0 µM -4% | [13]; at 1.2 µM -2% | [13]; at 3.7 µM 1% | [13]; at 11.0 µM 0% | [13]; at 33.0 µM -3% | [13]; at 100.0 µM 1% | [14]; at 1.2 µM -2% | [14]; at 3.7 µM 3% | [14]; at 11.0 µM 1% | [14]; at 33.0 µM -1% | [14]; at 100.0 µM -5% | [15]; [17] 40% | [15]; [18] 40% | [15]; at 50.0 µM 63.2% | [16]; at 1.2 µM 2% | [16]; at 3.7 µM 0% | [16]; at 11.0 µM 6% | [16]; at 33.0 µM 1% | [16]; at 100.0 µM -7%

Source: PubChem BioAssay (NCI)
